# Only some compounds are listed: those with a hit (about 27% of all), similar ones and a draw of the others.
# sEH activator: activators of human soluble epoxide hydrolase. purified human sEH enzymatic activity, activator screen. activation, % at 2 µM. actives 0.04% (n = 91,000). AID 717; in the data active = activation above about 37%
# CYP2C19 inh: human CYP2C19 inhibition | P33261 | CYP2C19 Supersomes, luciferin-H EGE luminescence, 30 min | inhibition, % at 5 µM | actives 21% (n = 96,000);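 active = CYP2C19 inhibition above a set limit at 5 µM in the primary screen, cut at about 50% in these data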
# Target sequence (P33261 whole entry, looked up): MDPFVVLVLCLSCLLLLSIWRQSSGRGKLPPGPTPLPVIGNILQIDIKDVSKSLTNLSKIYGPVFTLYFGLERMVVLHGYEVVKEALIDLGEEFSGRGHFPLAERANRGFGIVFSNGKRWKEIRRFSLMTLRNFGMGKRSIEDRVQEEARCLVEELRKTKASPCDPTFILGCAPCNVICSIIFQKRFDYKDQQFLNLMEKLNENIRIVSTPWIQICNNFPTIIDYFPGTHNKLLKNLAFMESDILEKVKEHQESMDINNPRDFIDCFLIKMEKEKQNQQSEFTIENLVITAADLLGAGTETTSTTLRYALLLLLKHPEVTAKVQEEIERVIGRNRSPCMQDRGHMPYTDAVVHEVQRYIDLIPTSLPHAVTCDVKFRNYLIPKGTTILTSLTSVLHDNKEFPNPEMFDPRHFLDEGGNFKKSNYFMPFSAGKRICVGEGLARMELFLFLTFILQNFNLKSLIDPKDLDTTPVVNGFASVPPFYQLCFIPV
# CYP2C9 inh: inhibitors of human CYP2C9. P11712. CYP2C9 Supersomes, luciferin-H conversion, luminescence. inhibition, % at 5 µM. actives 20% (n = 96,000). AID 777;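 active = blocking of liver enzyme CYP2C9 beyond about 50% at 5 µM, limit read from the data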
# CYP2C19 activ: increases human CYP2C19 enzyme activity; P33261; recombinant CYP2C19, luciferin-H EGE luminescence; hits give high values; 0 = fully inhibited enzyme, 1 = untreated enzyme; activation factor at 5 µM; 96,000 tested, under 10 active;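 active = activation factor of at least 2 at 5 µM in the primary screen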
# CYP2C9 activ: increases human cytochrome P450 2C9 activity | P11712 | recombinant CYP2C9, luciferin-H conversion, luminescence; hits give high values; factor 1 = untreated enzyme, 0 = blocked | activation factor at 5 µM | actives 1.4% (n = 96,000) | AID 1024;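 active = activation factor of 2 or more for CYP2C9 at a 5 µM dose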
# sEH inh: inhibitors of human soluble epoxide hydrolase; P34913; recombinant human sEH enzymatic activity assay; inhibition, % at 2 µM; actives 0.34% (n = 91,000); in the data active = inhibition above about 80%
# Hits are given with their value; 0 = inactive; - = no result shown.
SMILES,sEH activator,CYP2C19 inh,CYP2C9 inh,CYP2C19 activ,CYP2C9 activ,sEH inh
O=C(c1cc(-c2ccncc2)nc2ccccc12)N1CCN(c2ccccn2)CC1,-,0,85,0,0,-
Cc1ccc(-c2noc(C3CCN(C(=O)Nc4ccc(C#N)cc4)CC3)n2)o1,-,83,61,0,0,-
Cc1nnc(OCc2nc3ccccc3n2C)c2ccccc12,0,0,59,0,0,0
O=C(NCc1ccccc1Cl)C1CCN(C(=O)c2sccc2-n2cccc2)CC1,-,61,0,0,0,-
CCOC(=O)CS(=O)(=O)c1nc(-c2ccccc2)cc(C(F)(F)F)n1,0,0,59,0,0,0
CCN(CC)C(=O)CN(c1cc(Cl)ccc1OC)S(C)(=O)=O,0,-,-,-,-,0
COC(=O)c1ccc2nc(C)c(C)nc2c1,0,0,0,0,0,0
CC1CCCN(C(=O)c2ccc3c(c2NCCO)C(=O)c2ccccc2C3=O)C1 (stereo unspecified),0,58.9,0,0,0,0
Cc1cc(C)n(C(=O)c2ccncc2)n1,0,0,0,0,0,0
COc1ccc(-n2c(N)c(Br)c(=O)[nH]c2=O)cc1,0,0,0,0,0,0
COc1ccc(OC)c(C2=Nn3c(nnc3-c3cccc(OC(C)C)c3)SC2)c1,0,0,0,0,0,0
CC(C)(C)NS(=O)(=O)c1ccc(Oc2ncc(C(F)(F)F)cc2Cl)cc1,0,0,0,0,0,0
CCOC(=O)N1CCC2(CC1)C(C#N)=C(N)Oc1n[nH]c(CSc3ccc(C)cc3)c12,0,0,70,0,0,0
COCc1c(C(N)=O)nnn1-c1nonc1N,0,0,0,0,0,0
CCOC(=O)N1CCC(NC(=O)Cn2cccc2C(=O)c2ccccc2)CC1,0,0,0,0,0,0
CNC(=O)COC(=O)c1cc(NC(=O)c2ccco2)c(OC)c(OC)c1,0,0,54.0,0,0,0
CCOc1cc(S(=O)(=O)NCCc2cccc(C)c2)c(OCC)cc1-n1cnnn1,0,0,80,0,0,0
Cc1cccc2sc(NC(=O)CNS(=O)(=O)c3ccc(Br)s3)nc12,0,65,0,0,0,0
Cc1ccc(CSCCNC(=O)CCSc2ccccc2)cc1,0,0,65,0,0,0
CC1CCN(C(=O)C(Cc2ccccc2)NS(=O)(=O)c2ccc3c(c2)oc(=O)n3C)CC1 (stereo unspecified),0,0,0,0,0,0
COC(=O)c1c(C)[nH]c(C(C)=O)c1C,0,0,54.8,0,0,0
CCCn1nnnc1SCC(=O)N(C(C)C)C(C)C,-,72,0,0,0,-
C/C(N)=C(/C#N)C(=O)COC(=O)CCSc1ccccc1,0,68,0,0,0,0
NC(=O)C1CCN(c2nnnn2-c2ccccc2)CC1,0,0,0,0,0,0
COc1ccc(NC(=O)CN(c2cccc(C(F)(F)F)c2)S(C)(=O)=O)cc1OC,0,0,0,0,0,0
SMILES,sEH activator,CYP2C19 inh,CYP2C9 inh,CYP2C19 activ,CYP2C9 activ,sEH inh
C=CCn1c(SCc2csc(C)n2)nc2sc3c(c2c1=O)CCCCC3,0,0,88.3,0,0,0
Nn1c(SCC(=O)N2CCCc3ccccc32)nnc1-c1ccccc1,-,0,0,0,0,-
CSc1cc(/C=N/O)c(SC)s1,0,66,0,0,0,0
CCCCN(CCCC)C(=O)CSc1nnc(-c2cc(OC)c(OC)c(OC)c2)o1,-,0,0,0,0,-
O=C(Nc1cccc(Cl)c1Cl)c1ccc(-c2ccccc2)cc1,0,0,0,0,0,0
CCOC(=O)C1C(=O)OC2(CCOC(C)(C)C2)C1C(=O)OCC (stereo unspecified),0,0,0,0,0,0
O=C(NC1CCCC1)c1ccc(CSCc2ccccc2F)o1,0,92.5,86.5,0,0,0
CCCCP(=O)(CCCC)c1ccccc1C(=O)O,-,0,0,0,0,-
CCCC(=O)N(Cc1cc2cc(C)ccc2[nH]c1=O)c1ccccc1OC,0,0,0,0,0,0
CCn1c(N)c(C(=O)NCc2ccc3c(c2)OCO3)sc1=S,0,51.0,63.0,0,0,0
Cc1ccc(Cn2ccc(NC(=O)c3cc(CC(C)C)on3)n2)cc1,-,0,89.6,0,0,-
Cc1cc(OCC(=O)Nc2ccncc2)cc(C)c1Br,0,100,99,0,0,0
O=C1c2ccccc2C(Nc2ccc(S(=O)(=O)N3CCCCCC3)cc2)N1c1ccccn1 (stereo unspecified),0,0,0,0,0,0
Cc1cc2cc(CN(Cc3ccc4c(c3)OCO4)Cc3nnnn3C3CCCC3)c(=O)[nH]c2cc1C,0,0,0,0,0,0
Cc1ccc2cc(CN(Cc3nnnn3C3CCCCC3)CC3CCCO3)c(=O)[nH]c2c1 (stereo unspecified),0,81,0,0,0,0
CC(=O)NC1CC2CCCC(C1)N2C(=O)Nc1ccc(Cl)c(C(F)(F)F)c1 (stereo unspecified),0,58,0,0,0,87
c1ccc(SCc2nc3ccccc3[nH]2)nc1,0,90,0,0,0,0
O=C(Cn1c(N2CCN(c3ccccc3)CC2)nc2ccccc21)c1ccccc1,-,0,0,0,0,-
Cc1ccccc1-c1nc(CN2CCC(C(=O)N3CCN(c4ccccn4)CC3)CC2)c(C)o1,0,0,55,0,0,0
Cc1ccc(S(=O)(=O)NC(C)C(c2cccs2)N2CCN(C)CC2)cc1 (stereo unspecified),0,-,-,-,-,0
Cc1ccc(C(=O)N2CC(C)OC(C)C2)c(Cl)c1 (stereo unspecified),0,0,0,0,0,0
CC(=O)c1cccc(S(=O)(=O)N2CCN(c3nc4cc(C)cc(C)c4cc3C#N)CC2)c1,0,58,67,0,0,0
CC1(C)Cc2c(C#N)c(N3CCOCC3)nc(Cc3ccccc3)c2CO1,0,92.7,76.6,0,0,0
CCOc1ncccc1C(=O)OCC(=O)Nc1cc(C)ccc1C,-,0,0,0,0,-
CSc1nc2nc3c(cn2n1)C(=O)CC(c1ccccc1)C3 (stereo unspecified),0,51.2,0,0,0,0
O=C(NCc1ccc2c(c1)OCO2)C1CCCN(S(=O)(=O)c2cccc3cccnc23)C1 (stereo unspecified),0,0,0,0,0,0
Cc1onc(-c2ccccc2Cl)c1C(=O)Nc1cccnc1,0,0,0,0,0,0
OCCN1CCN(c2nc(NCc3ccco3)c3ccccc3n2)CC1,0,-,-,-,-,0
CCn1c(CCC(=O)Nc2nc3c(s2)CCCC3)nc2cc(S(=O)(=O)N(C)C)ccc21,0,75,91,0,0,0

# From PubChem
